# About 13,000 (27%) of roughly 48,000 compounds showed an effect of 50% or more. This is one part of the list.
# Test system: Wolbachia pipientis
# Test: Anti-Wolbachia Cell-Based Screen
# Type: functional
# Set-up: scale not given: in the data most compounds retested in dose-response had high values
# Settings: 5 µM
row,SMILES,Percent Effect
1,NCC1CN(C(=O)c2cccc(-n3cccn3)c2)CCO1 (centres undefined),12.21%
2,N#CCCn1cnc2c(F)cc(Br)cc2c1=O,102.6%
3,CS(=O)(=O)N1CCc2ccc(C(=O)N3CCn4ncnc4C3)cc21,111.8%
4,O=C(O)C1(Oc2ccc3ccccc3c2)CCN(c2ccncc2)CC1,-19.78%
5,Cc1cc(C)nc(N2C[C@H]3OC(=O)N(CCc4cccc(Cl)c4)[C@H]3C2)n1,-8.827%
6,CCn1c(N)nc2cc(C(=O)N3CCN(c4nccs4)CC3)cnc21,5.725%
7,COCc1nc(C(=O)NS(=O)(=O)c2cc(F)ccc2F)cs1,4.131%
8,O=C(NC1CC1)[C@H]1CC[C@@H]2[C@@H](CCN2CCOCc2ccccc2)O1.O=C(O)C(F)(F)F,6.133%
9,CC(=O)N(Cc1noc(C)n1)C1CCN(Cc2ccccn2)C1 (centres undefined),104.4%
10,COCC1CN(S(=O)(=O)Cc2ccccc2)Cc2c1cnn2C.O=C(O)C(F)(F)F (centres undefined),-18.15%
11,CCSc1ccc(C(=O)N2CCC3(CCC(=O)N(C)C3)CC2)s1,103.4%
12,Cc1cccnc1C(=O)N1CCC(Cc2cnc3[nH]ccc3c2)CC1,75.79%
13,O=C(CSCCN1CCOCC1)N1CCCCCC1,88.11%
14,CCCN(C(=O)c1ccc(-n2ccnn2)cc1)c1cccnc1,-3.595%
15,N#Cc1cc(F)c(NCCCOCC2CCOC2)c(F)c1 (centres undefined),-9.574%
16,CN(C)C[C@@H]1CCC[C@@H]2CN(c3nccc(C(F)(F)F)n3)C[C@@H]21.O=C(O)C(F)(F)F,-9.332%
17,Cn1c(CN2CCOCC2)nnc1C1CCCN(CC(N)=O)C1 (centres undefined),-18.54%
18,CCN1CCN(C(=O)CCC2CCN(C(C)CSC)CC2)CC1 (centres undefined),2.757%
19,COCCNC(=O)c1ccnn1-c1ccc2ccccn12,-19.09%
20,Cc1ncsc1C(=O)N1CC(C)Sc2ccccc21 (centres undefined),0.6302%
21,CCc1cnc(CNC(=O)NCCc2ccc(O)cc2)s1,101.6%
22,CC(C)C(C(N)=O)c1cccc(Cl)c1 (centres undefined),-0.9613%
23,Cc1cc(-c2cnn(C)c2)ccc1OCC(N)=O,1.914%
24,CN1CCCCC12CCN(c1nncs1)C2 (centres undefined),-10.05%
25,CN(C)C[C@@H]1CN(C(=O)Cc2ccccc2)C[C@@H]1CO,-32.78%
26,CC(=O)c1cccc(NC(=O)N(CCO)C2CCc3ccccc32)c1 (centres undefined),6.805%
27,NC(=O)CCOc1ccc(NC(=O)c2ccccc2OC(F)F)cc1,5.121%
28,Cc1cnc(CN2CCC(N(C)Cc3noc(C4CC4)n3)C2)o1 (centres undefined),113%
29,O=C(CCCc1cn[nH]c1)N1C[C@@H](CN2CCCC2)C[C@H](CO)C1,-0.9744%

# From ChEMBL document CHEMBL3988442, “University of Dundee, Small-Polar-MMV Screening Library” (2021)
